Experimental data: PubChem BioAssay AID1159580 (chemical genetic matrix, 2015)
Values joined by “and” are separate entries in the source; they are usually repeats but may differ in a detail not shown here. Equal entries are not always repeated. The whole screen tested about 5,500 compounds, of which about 2,000 (36%) were called active. Not shown: some 18% with an inconclusive outcome. Rule as the data show it: active = normalized growth mostly below about 0.91 (no sharp cut-off); inconclusive = no clear call, values can overlap the other calls; inactive = mostly above about 0.92. Some of the results follow.

Assay: chemical genetic growth profiling, strain panel (AID 1159580);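 also: tested at 20 µM; growth read once vehicle control cultures reached saturation at 30 °C; 1 = growth at the plate median or of vehicle wells; lower values mean less growth of the strain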
Details: S. cerevisiae deletion strains, growth OD

Measured: normalized growth

CC(CCC(=O)O)[C@H]1CCC2C3CC[C@@H]4CCCC[C@]4(C)C3CC[C@@]21C (stereo partly drawn)
inactive: locus YAL013W, strain DEP1, hits give low values 0.995 | locus YAL021C, strain ccr4, hits give low values 1.01 | locus YAL026C, strain drs2, hits give low values 1.01 | locus YAL030W, strain snc1, hits give low values 1.01 | locus YBL061C, strain skt5, hits give low values 1.02 | locus YBR009C, strain hhf1, hits give low values 1.01 | locus YBR021W, strain FUR4, hits give low values 0.987 | locus YBR023C, strain chs3, hits give low values 1.03 | locus YBR171W, strain sec66, hits give low values 1.02 | locus YBR229C, strain ROT2, hits give low values 0.991 | locus YBR231C, strain swc5, hits give low values 1.03 | locus YBR279W, strain paf1, hits give low values 1.01 | locus YCL011C, strain gbp2, hits give low values 1.02 | locus YCL016C, strain dcc1, hits give low values 1.04 | locus YCL029C, strain bik1, hits give low values 0.98 | locus YCL061C, strain MRC1, hits give low values 1.02 | locus YCL069W, strain vba3, hits give low values 1.01 | locus YCR088W, strain abp1, hits give low values 1.01 | locus YDL005C, strain med2, hits give low values 0.999 | locus YDL035C, strain GPR1, hits give low values 0.982 | locus YDL040C, strain nat1, hits give low values 1.01 | locus YDL074C, strain BRE1, hits give low values 0.973 | locus YDL101C, strain DUN1, hits give low values 1.01 | locus YDL185W, strain tfp1, hits give low values 0.977 | locus YDL192W, strain arf1, hits give low values 0.98 | locus YDR001C, strain nth1, hits give low values 1.01 | locus YDR069C, strain doa4, hits give low values 0.994 | locus YDR101C, strain arx1, hits give low values 0.983 | locus YDR137W, strain rgp1, hits give low values 1.05 | locus YDR150W, strain NUM1, hits give low values 0.995 | locus YDR159W, strain sac3, hits give low values 0.998 | locus YDR162C, strain NBP2, hits give low values 1.04 | locus YDR195W, strain ref2 0.981 | locus YDR297W, strain sur2, hits give low values 1.01 | locus YDR318W, strain mcm21, hits give low values 0.988 | locus YDR334W, strain swr1, hits give low values 1 | locus YDR335W, strain msn5, hits give low values 1 | locus YDR388W, hits give low values 0.987 | locus YDR392W, strain spt3, hits give low values 0.943 | locus YDR502C, strain sam2, hits give low values 0.979 | locus YEL003W, strain gim4, hits give low values 1.01 | locus YEL037C, strain rad23, hits give low values 0.993 | locus YEL061C, strain CIN8 (second series), hits give low values 1.01 | locus YEL061C, strain CIN8, hits give low values 0.995 | locus YER015W, strain faa2, hits give low values 1 | locus YER016W, strain bim1, hits give low values 1.01 | locus YER110C, hits give low values 0.986 | locus YER111C, strain swi4, hits give low values 1.02 | locus YER155C, strain BEM2 (second series), hits give low values 1.03 | locus YER155C, strain BEM2, hits give low values 0.989 | locus YER167W, strain BCK2, hits give low values 0.98 | locus YFR010W, strain ubp6, hits give low values 0.997 | locus YGL078C, strain dbp3, hits give low values 0.989 | locus YGL086W, strain mad1, hits give low values 0.985 | locus YGL167C, strain pmr1, hits give low values 1.01 | locus YGL173C, strain kem1, hits give low values 1.01 | locus YGL227W, strain vid30, hits give low values 1.02 | locus YGL240W, strain doc1, hits give low values 1.03 | locus YGL248W, strain PDE1, hits give low values 1 | locus YGL253W, strain hxk2, hits give low values 1 | locus YGR078C, strain PAC10, hits give low values 1.02 | locus YGR135W, strain pre9, hits give low values 1.02 | locus YGR252W, strain gcn5, hits give low values 1.08 | locus YHR013C, strain ard1, hits give low values 1.02 | locus YHR027C, strain rpn1, hits give low values 0.995 | locus YHR030C, strain SLT2, hits give low values 0.997 and 0.97 | locus YHR079C, strain IRE1 (second series), hits give low values 0.981 | locus YHR079C, strain IRE1, hits give low values 0.973 | locus YHR094C, strain hxt1, hits give low values 0.985 | locus YHR129C, strain ARP1, hits give low values 0.995 | locus YHR142W, strain chs7, hits give low values 1 | locus YHR200W, strain rpn10, hits give low values 0.995 | locus YIL066C, strain RNR3, hits give low values 0.992 | locus YIL073C, strain SPO22, hits give low values 1.02 | locus YIL125W, strain kgd1, hits give low values 0.988 | locus YIR030C, strain dcg1, hits give low values 0.985 | locus YJL092W, strain hpr5, hits give low values 1.01 | locus YJL095W, strain BCK1 (second series), hits give low values 1 | locus YJL095W, strain BCK1, hits give low values 1.02 and 0.968 | locus YJL115W, strain asf1, hits give low values 1.01 | locus YJL129C, strain trk1, hits give low values 1.03 | locus YJL134W, strain LCB3, hits give low values 0.996 | locus YJL154C, strain vps35, hits give low values 1.01 | locus YJL164C, strain tpk1, hits give low values 1.02 | locus YJL166W, strain qcr8, hits give low values 1.01 | locus YJL168C, strain set2, hits give low values 0.983 | locus YJL187C, strain SWE1 (second series), hits give low values 1.01 | locus YJL187C, strain SWE1, hits give low values 1.01
